Screening results as filed in PubChem.
Tgondii IFNg – T. gondii growth inhibition with IFN-gamma, primary screen, cell-based | Toxoplasma gondii growth in IFN-gamma-treated host cells; stronger effect = lower value | activity change, negative = inhibition, % (no concentration beside the values) | 3.8% of 69,000 active | AID 1259416, 2018; in the data active means activity change below about -70%, passing the limit was not always enough;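 further: host cells are HeLa cells infected with Toxoplasma gondii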
* hit, by the source's call. Only a selection was taken, and hits are over-represented in it overall.

What do the screens show for `C=CCc1c(C)[nH]n(-c2cccc(C(=O)O)c2)c1=O`?
Tgondii IFNg: -4

Results for CN1C(=O)c2cc(NC(=O)Cc3cccs3)ccc2OC[C@@H]2O[C@H](CC(=O)NCC3CCCCC3)CC[C@@H]21 ?
Tgondii IFNg: -78*

Results for CN1CC2(CCN(C(=O)CCNC(=O)c3ccc(F)cc3)C2)OC1=O (stereo unspecified) ?
Tgondii IFNg: 1

What do the screens show for `CC(=O)NCCC1CCCCN1C(=O)Nc1ccc(F)c(C(F)(F)F)c1` (stereo unspecified)?
Tgondii IFNg: -10

What do the screens show for `Cc1cc(NC(=O)C2CCCCC2)n(-c2ncnc3c2cnn3-c2ccc(F)cc2)n1`?
Tgondii IFNg: 22

What do the screens show for `CCc1nc2cc(-c3c(OC)cccc3OC)ccc2o1`?
Tgondii IFNg: -7

What do the screens show for `C[C@@H](NC(=O)c1ccc2c(c1)OCCO2)c1nc2cc(-c3ccccc3F)ncn2n1`?
Tgondii IFNg: -41

How did CCOC(=O)c1[nH]c2cc(Cl)cc(Cl)c2c1CCC(=O)O do in these assays?
Tgondii IFNg: 1

What do the screens show for `COc1cc([C@@H]2c3cc4c(cc3C(OC3O[C@@H]5COC(C)O[C@H]5[C@H](O)[C@H]3O)C3COC(=O)[C@@H]32)OCO4)cc(OC)c1O` (stereo partly specified)?
Tgondii IFNg: -70

How did CN(Cc1ccccc1)C(=O)c1cc2cccnc2n(Cc2ccccc2)c1=O do in these assays?
Tgondii IFNg: 16

How did O=C(Nc1ccc(F)cc1)N1C[C@@H]2N[C@H](C1)C2c1ccc(/C=C/c2ccccc2)cc1 (stereo partly specified) do in these assays?
Tgondii IFNg: -43

What do the screens show for `O=C(Nc1cccc(Cl)c1)N[C@@H]1CC[C@@H](CCn2cc(Cc3ccccc3)nn2)O[C@@H]1CO`?
Tgondii IFNg: -74*

How did Cc1ccc(-c2nc(C(=O)Nc3cc(C)on3)c3n2CCCCC3)cc1 do in these assays?
Tgondii IFNg: -110*

How did CSc1cccc(NC(=O)N2CCCCC2CCN2CCCC2=O)c1 (stereo unspecified) do in these assays?
Tgondii IFNg: 4

What do the screens show for `Cc1ccc(NC(=O)CN2C(=O)CCc3cc(S(=O)(=O)N4CCCCC4C)ccc32)cc1F` (stereo unspecified)?
Tgondii IFNg: -47

What do the screens show for `CCCS(=O)c1ccc2nc(NC(=O)OC)[nH]c2c1` (stereo unspecified)?
Tgondii IFNg: 18

Results for O=S(=O)(Cc1noc(-c2ccno2)n1)Cc1ccco1 ?
Tgondii IFNg: -25

What do the screens show for `O=C(NC(=S)N1CCOCC1)c1ccccc1`?
Tgondii IFNg: 24

Results for O=C1CC(c2ccccc2)C2(CCN(Cc3cccs3)CC2)N1 (stereo unspecified) ?
Tgondii IFNg: -3

What do the screens show for `CCOC(=O)c1cccc(P(C)(C)=O)c1`?
Tgondii IFNg: 14

What do the screens show for `Fc1ccc(-n2cc(CCCCN3CCC4(CC3)OCc3ccccc34)c3ccccc32)cc1`?
Tgondii IFNg: -76*

Results for COc1ccc(N(Cc2nc(-c3ccccc3OC)oc2C)S(=O)(=O)c2cccs2)cc1 ?
Tgondii IFNg: -40

Results for CCS(=O)(=O)N1CCC2(CC(=O)N(c3cnn(C)c3)C2)C1 (stereo unspecified) ?
Tgondii IFNg: 5

Results for Cc1cc(C)c(S(=O)(=O)Nc2ccc(S(=O)(=O)Nc3nccs3)cc2)c(C)c1 ?
Tgondii IFNg: 3

What do the screens show for `FC(F)(F)c1cccc(NC(=S)Nc2ccccn2)c1`?
Tgondii IFNg: -113*

Results for COc1cccc(NC(=O)c2cc(-c3cn(-c4ccccn4)c(C)n3)n3ccccc23)c1 ?
Tgondii IFNg: 71

How did COc1ccc(OC)c(CNC(=O)c2nc(Nc3ccc(C)cc3)c3ccccc3n2)c1 do in these assays?
Tgondii IFNg: -41

Results for Cn1c(=O)cc(C(=O)Nc2cccc(Cl)c2N2CCOCC2)[nH]c1=O ?
Tgondii IFNg: -2

How did CC(C)Nc1nc2c(cc1C(=O)N(C)C)CCN(C(=O)Nc1ccccc1)CC2 do in these assays?
Tgondii IFNg: 11

How did O=C(NO)c1ccccc1O do in these assays?
Tgondii IFNg: -9

How did Cc1nc(CC(NC(=O)c2cc(C(C)(C)C)[nH]n2)c2ccc(Cl)cc2)cc(=O)[nH]1 (stereo unspecified) do in these assays?
Tgondii IFNg: 7

How did C[C@H](CO)N1C[C@H](C)[C@@H](CN(C)C(=O)C2CCCCC2)OCCCC[C@H](C)Oc2ccc(NS(=O)(=O)c3ccccc3)cc2C1=O do in these assays?
Tgondii IFNg: -78*

How did COCCC(=O)N1C[C@H]2CCC[C@]2(COc2cccnc2)C1 do in these assays?
Tgondii IFNg: 3

What do the screens show for `COc1cc(NC(=O)c2ccc(-c3ccc(Cl)cc3)o2)cc(OC)c1`?
Tgondii IFNg: -3

What do the screens show for `Cc1ccc(S(=O)(=O)Nc2ccc3c(c2)C(=O)N([C@H](C)CO)C[C@H](C)[C@@H](CN(C)S(=O)(=O)c2cccs2)OCCCC[C@@H](C)O3)cc1`?
Tgondii IFNg: -47

What do the screens show for `NCC1Cc2cc(-c3ccc(Cn4ccnc4)cc3)cc(F)c2O1` (stereo unspecified)?
Tgondii IFNg: -40

Results for O=C(NCc1ncc[nH]1)c1ccccc1C1CCNC1 (stereo unspecified) ?
Tgondii IFNg: 14

How did CCCN(C(=O)c1ccc(Br)cc1)C1(C(=O)NCc2ccccc2)CCN(C(C)=O)CC1 do in these assays?
Tgondii IFNg: 22

What do the screens show for `CC(=O)N1CCC(C(=O)NCc2ccccc2)(N(C(=O)c2ccc(C)cc2)c2ccc(C)c(C)c2)CC1`?
Tgondii IFNg: -46

How did Cc1ccc2c(c1)cc(C(=O)N1CC(C(=O)N3CCOCC3)C1)n2C do in these assays?
Tgondii IFNg: 13

What do the screens show for `CN(CCCc1cnn(C)c1)c1nc(-c2cccnc2)nc2c1cnn2C`?
Tgondii IFNg: -16

How did Cc1nn(C)c(C)c1Nc1n[nH]c(N)n1 do in these assays?
Tgondii IFNg: 27

Results for CCCS(=O)(=O)N1CCN(C(=O)c2ccccc2)CC1 ?
Tgondii IFNg: 3

How did Cc1ccc(Sc2ccc(C(=O)c3ccccc3)cc2)cc1 do in these assays?
Tgondii IFNg: -78*

How did COc1ccc2[nH]cc(C(O)CN3CCN(S(=O)(=O)N4CCC(C)CC4)CC3)c2c1 (stereo unspecified) do in these assays?
Tgondii IFNg: 252

What do the screens show for `CCOc1ccccc1NC(=O)C(=O)NCCc1sc(-c2ccc(C)cc2)nc1C`?
Tgondii IFNg: 387

Results for COc1ccc(-c2nc3c(s2)CN(S(=O)(=O)c2ccc(C(C)(C)C)cc2)CC3)cc1 ?
Tgondii IFNg: -1

What do the screens show for `Oc1ccc([C@H]2Oc3cc(O)cc(O)c3C[C@H]2O)cc1`?
Tgondii IFNg: 7

How did O=C(Nc1cccnc1)N1CCC(Cc2cccc(Oc3ccc(C(F)(F)F)cn3)c2)CC1 do in these assays?
Tgondii IFNg: -74*

Results for CCc1ccccc1NC(=O)c1nc(Nc2ccccc2)c2ccccc2n1 ?
Tgondii IFNg: -69

What do the screens show for `Cc1ccc(Cc2c(C)[nH]n(-c3nc4ccccc4[nH]3)c2=O)cc1`?
Tgondii IFNg: -98*

What do the screens show for `C/C=C/C(=O)Nc1ccccc1-c1ccc(-c2ccn[nH]2)cc1`?
Tgondii IFNg: -93*

Results for CN(C)CC(=O)N1CCC2(CC1)COC(COc1ccccn1)C2 (stereo unspecified) ?
Tgondii IFNg: -42

What do the screens show for `COc1cccc(C(=O)N2CCc3c([nH]c4ccccc34)C2c2ccc(Cl)cc2)c1` (stereo unspecified)?
Tgondii IFNg: -99*

How did CCOc1ccccc1NC(=O)CSc1ccc(Cl)cc1 do in these assays?
Tgondii IFNg: 11

How did COc1cc(Nc2ncc(F)c(Nc3ccc4c(n3)N(COP(=O)(O)O)C(=O)C(C)(C)O4)n2)cc(OC)c1OC do in these assays?
Tgondii IFNg: -74*

Results for COCC1c2nnn(CC3CC3)c2CCN1C(=O)c1cnoc1C (stereo unspecified) ?
Tgondii IFNg: 167

What do the screens show for `C[C@@H]1CN([C@@H](C)CO)C(=O)c2cc(NS(=O)(=O)c3ccc(Cl)cc3)ccc2O[C@@H](C)CCCCO[C@H]1CN(C)Cc1ccncc1`?
Tgondii IFNg: -12

How did COc1ccc(C(=O)Nc2ccc3c(c2)nc(C(F)(F)F)n3C)cn1 do in these assays?
Tgondii IFNg: 20
